Assay results: PubChem BioAssay AID1159580 (chemical genetic matrix, 2015)
Screen size: about 5,500 compounds; about 2,000 (36%) were called active. Roughly 18% stayed inconclusive and do not appear here. Cut-off read from the data, not from the text of the source: active = normalized growth mostly below about 0.91 (no sharp cut-off); inconclusive = no clear call, values can overlap the other calls; inactive = mostly above about 0.92. Some of the results follow.

Assay: chemical genetic growth profiling, strain panel (AID 1159580);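 note: tested at 20 µM; growth read once vehicle control cultures reached saturation at 30 °C; 1 = growth at the plate median or of vehicle wells; lower values mean less growth of the strain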
Details: growth OD

Measured: normalized growth

COP(N)(=O)SC (configuration not stated)
inactive: S. cerevisiae deletion strains, locus YJR075W, strain HOC1, stronger effect = lower value 1.01 | S. cerevisiae deletion strains, locus YKL009W, strain mrt4, stronger effect = lower value 1 | S. cerevisiae deletion strains, locus YKL068W, stronger effect = lower value 0.999 | S. cerevisiae deletion strains, locus YKL085W, strain MDH1 (second series), stronger effect = lower value 1 | S. cerevisiae deletion strains, locus YKL085W, strain MDH1, stronger effect = lower value 1 | S. cerevisiae deletion strains, locus YKL160W, strain elf1, stronger effect = lower value 0.995 | S. cerevisiae deletion strains, locus YKL190W, strain CNB1, stronger effect = lower value 1 | S. cerevisiae deletion strains, locus YKR001C, strain vps1, stronger effect = lower value 1.03 | S. cerevisiae deletion strains, locus YKR026C, strain gcn3, stronger effect = lower value 0.995 | S. cerevisiae deletion strains, locus YKR091W, strain srl3, stronger effect = lower value 1 | S. cerevisiae deletion strains, locus YLL001W, strain dnm1, stronger effect = lower value 0.981 | S. cerevisiae deletion strains, locus YLL026W, stronger effect = lower value 0.996 | S. cerevisiae deletion strains, locus YLL041C, strain sdh2, stronger effect = lower value 1 | S. cerevisiae deletion strains, locus YLR027C, strain aat2, stronger effect = lower value 0.999 | S. cerevisiae deletion strains, locus YLR039C, strain RIC1, stronger effect = lower value 1.04 | S. cerevisiae deletion strains, locus YLR058C, strain SHM2, stronger effect = lower value 1.01 | S. cerevisiae deletion strains, locus YLR102C, strain apc9, stronger effect = lower value 1.02 | S. cerevisiae deletion strains, locus YLR113W, strain HOG1, stronger effect = lower value 0.963 | S. cerevisiae deletion strains, locus YLR221C, strain rsa3, stronger effect = lower value 0.991 | S. cerevisiae deletion strains, locus YLR258W, strain gsy2, stronger effect = lower value 1.01 | S. cerevisiae deletion strains, locus YLR262C, strain YPT6 (second series), stronger effect = lower value 1.01 | S. cerevisiae deletion strains, locus YLR262C, strain YPT6, stronger effect = lower value 1.02 | S. cerevisiae deletion strains, locus YLR268W, strain sec22, stronger effect = lower value 1.01 | S. cerevisiae deletion strains, locus YLR320W, strain mms22, stronger effect = lower value 1.01 | S. cerevisiae deletion strains, locus YLR330W, strain CHS5, stronger effect = lower value 1 | S. cerevisiae deletion strains, locus YLR342W, strain FKS1 (second series), stronger effect = lower value 1.03 | S. cerevisiae deletion strains, locus YLR342W, strain FKS1, stronger effect = lower value 1.01 | S. cerevisiae deletion strains, locus YLR357W, strain rsc2, stronger effect = lower value 1.02 | S. cerevisiae deletion strains, locus YLR370C, strain arc18, stronger effect = lower value 1.01 | S. cerevisiae deletion strains, locus YLR371W, strain rom2, stronger effect = lower value 1.02 | S. cerevisiae deletion strains, locus YLR384C, strain iki3, stronger effect = lower value 1 | S. cerevisiae deletion strains, locus YLR418C, strain cdc73, stronger effect = lower value 1.01 | S. cerevisiae deletion strains, locus YML016C, strain PPZ1, stronger effect = lower value 0.992 | S. cerevisiae deletion strains, locus YML032C, strain rad52, stronger effect = lower value 1.03 | S. cerevisiae deletion strains, locus YML120C, strain ndi1, stronger effect = lower value 1 | S. cerevisiae deletion strains, locus YML124C, strain tub3, stronger effect = lower value 1.01 | S. cerevisiae deletion strains, locus YMR058W, strain fet3, stronger effect = lower value 1.01 | S. cerevisiae deletion strains, locus YMR078C, strain ctf18, stronger effect = lower value 1.02 | S. cerevisiae deletion strains, locus YMR125W, strain sto1, stronger effect = lower value 1.01 | S. cerevisiae deletion strains, locus YMR129W, stronger effect = lower value 0.992 | S. cerevisiae deletion strains, locus YMR205C, strain PFK2, stronger effect = lower value 1.02 | S. cerevisiae deletion strains, locus YMR223W, strain ubp8, stronger effect = lower value 1.02 | S. cerevisiae deletion strains, locus YMR231W, strain pep5, stronger effect = lower value 1.01 | S. cerevisiae deletion strains, locus YMR263W, strain SAP30, stronger effect = lower value 0.994 | S. cerevisiae deletion strains, locus YMR307W, strain GAS1, stronger effect = lower value 1.02 | S. cerevisiae deletion strains, locus YNL067W, strain RPL9B, stronger effect = lower value 0.99 | S. cerevisiae deletion strains, locus YNL071W, strain lat1, stronger effect = lower value 1 | S. cerevisiae deletion strains, locus YNL128W, strain TEP1, stronger effect = lower value 0.991 | S. cerevisiae deletion strains, locus YNL153C, strain GIM3, stronger effect = lower value 0.996 | S. cerevisiae deletion strains, locus YNL183C, strain NPR1, stronger effect = lower value 0.985 | S. cerevisiae deletion strains, locus YNL209W, strain ssb2, stronger effect = lower value 1 | S. cerevisiae deletion strains, locus YNL233W, strain BNI4, stronger effect = lower value 0.992 | S. cerevisiae deletion strains, locus YNL248C, strain rpa49, stronger effect = lower value 0.969 | S. cerevisiae deletion strains, locus YNL250W, strain rad50, stronger effect = lower value 1.01 | S. cerevisiae deletion strains, locus YNL271C, strain bni1, stronger effect = lower value 1.01 | S. cerevisiae deletion strains, locus YNL298W, strain CLA4, stronger effect = lower value 1.02 | S. cerevisiae deletion strains, locus YNL307C, strain MCK1, stronger effect = lower value 1.03 | S. cerevisiae deletion strains, locus YNL322C, strain KRE1 (second series), stronger effect = lower value 1 | S. cerevisiae deletion strains, locus YNL322C, strain KRE1, stronger effect = lower value 0.999 | S. cerevisiae deletion strains, locus YNR049C, strain mso1, stronger effect = lower value 0.996 | S. cerevisiae deletion strains, locus YNR052C, strain pop2, stronger effect = lower value 1.02 | S. cerevisiae deletion strains, locus YOL006C, strain TOP1, stronger effect = lower value 1.03 | S. cerevisiae deletion strains, locus YOL012C, strain htz1 0.95 | S. cerevisiae deletion strains, locus YOL147C, strain pex11, stronger effect = lower value 1.02 | S. cerevisiae deletion strains, locus YOR001W, strain rrp6, stronger effect = lower value 0.979 | S. cerevisiae deletion strains, locus YOR061W, strain CKA2, stronger effect = lower value 0.994 | S. cerevisiae deletion strains, locus YOR069W, strain VPS5, stronger effect = lower value 1 | S. cerevisiae deletion strains, locus YOR070C, strain gyp1, stronger effect = lower value 1.01 | S. cerevisiae deletion strains, locus YOR080W, strain dia2, stronger effect = lower value 1 | S. cerevisiae deletion strains, locus YOR083W, strain WHI5, stronger effect = lower value 0.999 | S. cerevisiae deletion strains, locus YOR106W, strain vam3, stronger effect = lower value 0.993 | S. cerevisiae deletion strains, locus YOR136W, strain idh2, stronger effect = lower value 1.01 | S. cerevisiae deletion strains, locus YOR144C, strain elg1, stronger effect = lower value 1.01 | S. cerevisiae deletion strains, locus YOR184W, strain ser1, stronger effect = lower value 1.03 | S. cerevisiae deletion strains, locus YOR231W, strain MKK1, stronger effect = lower value 1.05 | S. cerevisiae deletion strains, locus YOR265W, strain rbl2, stronger effect = lower value 1.01 | S. cerevisiae deletion strains, locus YOR270C, strain vph1, stronger effect = lower value 0.987 | S. cerevisiae deletion strains, locus YOR290C, strain snf2, stronger effect = lower value 1 | S. cerevisiae deletion strains, locus YOR316C, strain cot1, stronger effect = lower value 1.01 | S. cerevisiae deletion strains, locus YPL051W, strain arl3, stronger effect = lower value 1 | S. cerevisiae deletion strains, locus YPL055C, strain LGE1, stronger effect = lower value 0.984 | S. cerevisiae deletion strains, locus YPL078C, strain atp4, stronger effect = lower value 0.986 | S. cerevisiae deletion strains, locus YPL106C, strain sse1, stronger effect = lower value 1 | S. cerevisiae deletion strains, locus YPL240C, strain hsp82, stronger effect = lower value 1 | S. cerevisiae deletion strains, locus YPL241C, strain CIN2, stronger effect = lower value 0.994 | S. cerevisiae deletion strains, locus YPL256C, strain CLN2, stronger effect = lower value 1.06 | S. cerevisiae deletion strains, locus YPR119W, strain clb2, stronger effect = lower value 1.01 | S. cerevisiae deletion strains, locus YPR141C, strain kar3, stronger effect = lower value 1.01 | S. cerevisiae deletion strains, locus YPR163C, strain tif3, stronger effect = lower value 1.02 | S. cerevisiae deletion strains, locus YPR167C, strain met16, stronger effect = lower value 1.01 | S. cerevisiae deletion strains, strain wtn01, stronger effect = lower value 1.01 | S. cerevisiae strains, strain wild type, stronger effect = lower value 0.996
